VACV Venus inh: vaccinia inhibition (Venus reporter); Vaccinia virus Venus reporter expression, fluorescence; Potency, µM (highest dose often 36.5 µM), inactives show at the top dose activity change, negative = inhibition, actives largely listed as inhibitors; actives 0.46% (n = 330,000); AID 720580; calls by dose curve; tested in A549 cells; note: potency is the fitted concentration of half-maximal effect; nearly all actives have a fitted effect of over 30% in size
VACV mCherry inh: inhibitors of vaccinia virus infection (mCherry reporter signal). Vaccinia virus mCherry reporter infection, fluorescence. Potency, µM (doses to about 36.5 µM), for the others: at the top dose activity change, negative = inhibition, usual class: inhibitors. actives 0.63% (n = 310,000). AID 720579; calls by dose curve; tested in A549 cells; note: potency is the fitted concentration of half-maximal effect; nearly all actives have a fitted effect of over 35% in size
HCMV antiviral: human cytomegalovirus inhibition. HFF cells, HCMV-luciferase reporter, 72 h; active compounds read low. activity change, negative = inhibition, % at 57.5 µM. actives 4.5% (n = 410,000); in the data active = activity change below about -60%; inconclusive = no clear call, values can overlap the other calls; inactive = above about -39%
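HFF cells seeded 16 h at 37C, treated with compounds, infected with luciferase-reporter HCMV at MOI 1 PFU/cell; luciferase read at 72 h post infection, normalized to buffer-only and Salinomycin controls.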
FMDV inh: foot and mouth disease virus antiviral activity; actives 1.2% (n = 410,000); Potency, µM (series often up to 57.9 µM), inactives show top-dose activity change, negative = inhibition, hits mostly inhibitors; AID 1159524; FMDV antiviral cell-based qHTS; calls by dose curve; tested in HEK293T cells; note: read-out not given here; potency is the fitted concentration of half-maximal effect; nearly all actives have a fitted effect of over 45% in size
HCV inh: blocks hepatitis C virus; Huh7.5.1 HCVcc-Cre infection, luciferase reporter, 44 h; Potency, µM (doses to about 41.8 µM), for the others: at the highest dose activity change, negative = inhibition, actives largely listed as inhibitors; actives 3.4% (n = 340,000); AID 651820; active = well fitted inhibition curve with a large enough effect; inconclusive = small, poorly fitted or top-dose-only effect, or another doubt; inactive = no such curve, though single readings can be large or run the other way; note: potency is the fitted concentration of half-maximal effect
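Infectious HCV cell culture screen: compound-treated cells (1,000/well, pre-plated 4 h) are infected with HCVcc-Cre at roughly 0.5 moi and grown 44 h. Infection is quantified by luciferase signal after 15 min substrate incubation at room temperature.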
The depositor's hits bear a star; [ ] = another dose, or the depositor's remark. Hits are enriched below; roughly 7.3% of the tested compounds scored in any of these assays. % is set by controls: 0 for no effect and ±100 for the full control effect.

`CN(CC(=O)Nc1ccc(F)cc1)C(=O)COC(=O)c1ccc(-c2ccccc2)cc1` gave VACV Venus inh inconclusive, VACV mCherry inh inconclusive, HCMV antiviral -23, FMDV inh -14% and HCV inh -9%.
`N#Cc1ccc(OCC(O)CS(=O)(=O)c2ccc(F)cc2)cc1` (centres undefined) gave VACV Venus inh -5%, VACV mCherry inh -13%, HCMV antiviral inconclusive, FMDV inh -14% and HCV inh -21%.
Screening Cc1ccc(CNC(=O)C2CCN(S(=O)(=O)c3ccc4c(c3)CC(C)N4C(=O)C3CCC3)CC2)o1 (centres undefined) returned HCMV antiviral -24, FMDV inh inconclusive and HCV inh -20%.
`COc1ccc(CCNC(=O)C2CCN(Cc3nc(-c4ccccc4C)oc3C)CC2)cc1OC` gave HCMV antiviral -18, FMDV inh inconclusive and HCV inh 7.9µM*.
`COC(=O)c1cc(NC(=O)c2c(F)c(F)c(F)c(F)c2F)cc(C(=O)OC)c1` gave VACV Venus inh -17%, VACV mCherry inh inactive, HCMV antiviral -63*, FMDV inh 0% and HCV inh 13µM*.
For Cc1cc(C)c(Cn2c(=O)n(CCC(=O)NCc3ccc4c(c3)OCO4)c(=O)c3ccccc32)c(C)c1 the results were VACV Venus inh 1%, VACV mCherry inh 0%, HCMV antiviral -4 and FMDV inh 8%.
`Cc1cccc(/C=C/C(=O)c2ccc([N+](=O)[O-])o2)c1` gave VACV Venus inh 11µM*, VACV mCherry inh inconclusive, HCMV antiviral -103*, FMDV inh 25µM* and HCV inh 0.63µM*.
Screening NNc1nc2c(-c3cccc(C(F)(F)F)c3)nnn2c2ccccc12 returned VACV Venus inh 4%, VACV mCherry inh inconclusive, HCMV antiviral 44, FMDV inh 18% and HCV inh 14µM*.
For CCOC(=O)c1c(C)[nH]c(C(=O)N/N=C\c2ccccc2Cl)c1C the results were VACV Venus inh inconclusive, VACV mCherry inh inconclusive, HCMV antiviral -99*, FMDV inh -17% and HCV inh inconclusive.
Screening Cc1cc(C)c2c(c1)-c1c(ssc1=S)C(C)(C)N2C(=O)CSc1nncn1C returned VACV Venus inh inconclusive, HCMV antiviral 6, FMDV inh -22% and HCV inh 13µM*.
COc1ccccc1CCC(=O)NNC(=O)c1ccc(Br)cc1 was read as VACV Venus inh 7%, VACV mCherry inh -8%, HCMV antiviral -1, FMDV inh 34% and HCV inh -6%.
For N#Cc1c(/N=C/c2ccc(Br)s2)sc2c1CCC2 the results were VACV Venus inh -11%, VACV mCherry inh -14%, HCMV antiviral 20, FMDV inh 37% and HCV inh 0%.
Screening COc1cc2ccnc(Cc3cccc(OC)c3OC)c2cc1OC returned VACV Venus inh -21%, VACV mCherry inh -17%, HCMV antiviral -72*, FMDV inh inconclusive and HCV inh inconclusive.
Cc1oc(-c2ccc(Cl)cc2)nc1CN1CCCC(C(=O)N2CCN(C(=O)c3ccco3)CC2)C1 (centres undefined) was read as VACV Venus inh inconclusive, VACV mCherry inh inconclusive, HCMV antiviral -39, FMDV inh 14µM* and HCV inh 2µM*.
For CCOC(=O)C1CCN(S(=O)(=O)c2c(Cl)ccc3nonc23)CC1 the results were HCMV antiviral -113*.
`CCSc1nnc(-c2ccc(Cl)cc2Cl)o1` gave HCMV antiviral 27, FMDV inh 0% and HCV inh 13%.
Screening COc1ccc(Nc2nnc(-c3ccccc3)c3ccccc23)cc1C(=O)N1CCCCC1 returned VACV Venus inh -28%, VACV mCherry inh -22%, HCMV antiviral -10, FMDV inh -30% and HCV inh -2%.
CCCCCc1c(-c2ccc(F)cc2)ncn1CCc1ccccc1OC was read as VACV Venus inh -27%, VACV mCherry inh inconclusive, HCMV antiviral -28 and FMDV inh inconclusive.
For CC1(Cc2ccccc2C#N)C(=O)Nc2ccc(-c3ccccc3)cc21 (centres undefined) the results were VACV Venus inh -20%, VACV mCherry inh 24%, HCMV antiviral 13 and FMDV inh -20%.
`CCOC(=O)c1ccc(N2C(=O)c3[nH]nc(-c4ccccc4)c3C2c2cccs2)cc1` (centres undefined) gave VACV Venus inh -15%[7.34 µM], VACV mCherry inh -18%[7.34 µM], HCMV antiviral -98* and FMDV inh -58%.
